Hits are enriched below; roughly 3.5% of the tested compounds scored in any of these assays.
MITF inh: inhibitors of human MITF; 650,000 tested, 0.91% active; O75030; AlphaScreen MITF homodimerization, bead proximity signal; inhibition, % at 2.6 µM; in the data active = inhibition above about 50%;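 note: 0% = vehicle wells with protein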
TEAD-YAP inh: TEAD-YAP interaction inhibition | 640,000 tested, 1.4% active | inhibition, % at 9.12 µM | HEK-TIYL cells, TEAD-Gal4/YAP UAS-luciferase luminescence | AID 1259422; in the data active = inhibition above about 32%;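 note: 0% = median of test compound wells and 100% = reference inhibitor wells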
FBW7 act: human FBW7 E3 ligase activation, primary screen | AlphaScreen FBW7–phospho-cyclin E peptide binding, activator screen | 650,000 tested, 0.13% active | Q969H0 | normalized activity (activation), % at 26.1 µM; in the data active = normalized activity above about 1.9%;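 note: purified mutant Fbw7 with reduced substrate affinity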
Target sequence (Q969H0 whole entry, looked up): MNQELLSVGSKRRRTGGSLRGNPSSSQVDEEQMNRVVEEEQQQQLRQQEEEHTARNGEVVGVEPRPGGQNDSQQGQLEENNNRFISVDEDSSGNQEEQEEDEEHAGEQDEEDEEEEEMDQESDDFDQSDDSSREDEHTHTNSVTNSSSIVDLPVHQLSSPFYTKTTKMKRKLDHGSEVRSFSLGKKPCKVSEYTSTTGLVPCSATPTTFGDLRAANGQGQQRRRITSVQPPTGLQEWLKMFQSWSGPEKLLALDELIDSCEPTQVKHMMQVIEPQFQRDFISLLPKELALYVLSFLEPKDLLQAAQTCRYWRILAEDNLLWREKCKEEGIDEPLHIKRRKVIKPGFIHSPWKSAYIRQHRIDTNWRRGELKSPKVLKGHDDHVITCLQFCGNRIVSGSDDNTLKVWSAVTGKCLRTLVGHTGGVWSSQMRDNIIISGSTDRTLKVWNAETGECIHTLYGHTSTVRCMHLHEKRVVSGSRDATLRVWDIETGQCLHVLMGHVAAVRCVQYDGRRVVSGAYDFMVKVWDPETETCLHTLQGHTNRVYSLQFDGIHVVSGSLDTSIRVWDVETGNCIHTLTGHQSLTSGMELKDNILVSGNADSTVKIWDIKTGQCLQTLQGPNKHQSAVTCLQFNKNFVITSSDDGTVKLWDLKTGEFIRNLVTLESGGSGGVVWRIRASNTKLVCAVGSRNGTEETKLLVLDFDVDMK
GPR151 activ: activators of human GPR151; Q8TDV0; PathHunter beta-arrestin GPR151 cells, luminescence; activation, % at 11.2 µM; 650,000 tested, 1% active; AID 1508602; in the data active = activation above about 4.9%;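 note: 0% = median of compound wells and 100% = cells with positive control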
GPR151 confirm: human GPR151 activation, confirmation screen; AID 1508609; shares compounds with GPR151 activ; 6,700 tested, under 10 active; GPR151 PathHunter beta-arrestin cells, luminescence, 90 min; % of EA-reagent control over plate median; activation, % at 11.2 µM;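 active = mean percent activation across replicates above the confirmation screen cutoff of 4.91%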
GPR119 ag: activates human GPR119 in a GPR151 counter-screen | shares compounds with GPR151 activ | GPR119 PathHunter beta-arrestin cells, luminescence, 90 min; 0 = compound-well median, 100 = enzyme-acceptor control | activation, % at 11.2 µM | 6,700 tested, 0.3% active | AID 1508611;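 active = mean percent activation in the counterscreen above 29.09%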;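 note: counterscreen on off-target GPR119 to flag nonselective hits from the GPR151 activator screen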
* marks the source's active call; other numbers are inactive results; . = not tested or not shown; ! = not active in a repeat.

SMILES | MITF inh | TEAD-YAP inh | FBW7 act | GPR151 activ | GPR151 confirm | GPR119 ag
CN1C(=O)/C(=C2/Sc3ccccc3N2C)SC1=Nc1ccc(O)cc1 | 9 | -21 | 0 | 6.4* | 0 | -8
O=C1CC(C(=O)Nc2ccccc2Cl)c2ccccc21 (stereo unspecified) | 8 | -1 | 0 | 9.4* | 0 | 0
O=C(Nc1cccc(Cl)c1)c1ccc(F)c(S(=O)(=O)N2CCc3ccccc3C2)c1 | 0 | -8 | 0 | 5.4* | 1 | 7
CC(C)c1csc(CN2CCCC(CNC(=O)c3cccs3)C2)n1 (stereo unspecified) | 6 | 24 | 0 | 6.1* | 1 | -7
CCOC(=O)C1=C(O)/C(=C/c2ccc(C(=O)OC)cc2)SC1=NC(=O)c1ccccc1 | 4 | 0 | 0 | 6.7* | 0 | -2
COc1cc(/C=N/O)cc(Cl)c1OS(=O)(=O)c1ccc(C)cc1 | -7 | -15 | 0 | 4.9* | -1 | -15
c1ccc2c(c1)nc(NCCCN1CCOCC1)c1nnnn12 | 7 | -8 | 0 | -2 | . | .
Cn1c2c(c(=O)n(C)c1=O)C(c1cccc(F)c1)C1=C(CC(C)(C)CC1=O)N2 (stereo unspecified) | 5 | -5 | 0 | 18* | 1 | 9
COCCNC(=O)/C(C#N)=C/c1ccc[nH]1 | 3 | 7 | 0 | 2 | . | .
COc1ccc(C(=O)Nc2ccnn2C2CCN(Cc3cn(C)nc3C)CC2)cc1 | 9 | 2 | 0 | 5.6* | 2 | -15
CC1(C)OC(=O)C(=CNC(CCC(N)=O)C(=O)O)C(=O)O1 (stereo unspecified) | 12 | -10 | 0 | 6.4* | 1 | -3
CC(=O)N1CCc2cc(NS(=O)(=O)c3ccc4ccccc4c3)ccc21 | 8 | -5 | 0 | 5.0* | 1 | 3
Cn1ncc2c(N3CCOCC3)nc(NCc3ccco3)nc21 | 17 | -2 | 0 | 5.4* | 0 | -3
Cc1ccc(N2C(=O)/C(=C/c3ccc(Br)cc3)C=C2c2ccccc2)c(Br)c1 | -9 | 11 | 0 | -1 | . | .
Cc1cccnc1NC(=S)NC(=O)c1ccccc1Br | 10 | -43 | 0 | 0 | . | .
Cc1cccc(Nc2nc(N3CCCC3)nc(N3CCCC3)n2)c1 | 4 | 1 | 0 | 5.6* | 1 | 4
COc1ccc(CCNc2nc(-c3ccc(OC)nc3)nc3nc[nH]c23)cc1 | 15 | 20 | 0 | 0 | . | .
CN(C)c1ccc(C2NC(=S)NC3=C2N2CCC3CC2)cc1 (stereo unspecified) | 1 | -10 | 0 | 0 | . | .
Cc1cccc(N2CCN(S(=O)(=O)c3ccc(F)c(C(=O)Nc4ccc(Cl)cc4C(F)(F)F)c3)CC2C)c1 (stereo unspecified) | 16 | 7 | 0 | 4 | . | .
COc1ccc(CN2CCN(Cc3cnn(C)c3)CC2CCO)c(F)c1 (stereo unspecified) | -1 | 14 | 0 | 0 | . | .
N#C/C(=C\c1c(Oc2ccccc2)nc2ccccn2c1=O)C(=O)NC1CCCCC1 | 7 | -5 | 0 | -8 | . | .
O=C1N[C@H](CO)C(=O)N2CCN(C(=O)c3ccccc3)C[C@H]12 | -12 | 6 | 1 | -4 | . | .
CCSc1ccccc1C(=O)Nc1ccncc1 | 19 | -5 | 0 | 5.0* | 0 | -5
CCN(CC)C(=O)c1ccc[n+](CC)c1 | 13 | 7 | 1 | -1 | . | .
Cc1sc(NC(=O)CCOc2ccccc2)c(C#N)c1C | -5 | 6 | 0 | 6.9* | -1 | 4
SMILES | MITF inh | TEAD-YAP inh | FBW7 act | GPR151 activ | GPR151 confirm | GPR119 ag
Cc1ccc(-c2nc3cccnc3s2)cc1NC(=O)CC(C)C | 16 | -56 | 0 | 0 | . | .
Cc1noc(CNC(=O)c2ccc3ccccc3n2)n1 | 10 | -8 | 0 | 5.4* | 0 | -8
CCC(C)c1ccc(NC(=O)N2CCOCC2)cc1 (stereo unspecified) | 12 | -57 | 0 | 5.4* | -1 | -8
CC(C)Oc1ccc(/C=C2/SC(N3CCOCC3)=NC2=O)cc1 | 17 | -17 | 0 | 7.0* | 1 | 11
Cc1cccc2c1CC(C)(C)NC2=S | 5 | 4 | 0 | -1 | . | .
Cc1cnc(Nc2ccc(N3CCOCC3)cc2)nc1NCCN1CCOCC1 | 1 | 0 | 0 | 1 | . | .
Cc1cc2c(cc3c(=O)n(CC(=O)NCCCN4CCCC(C)C4)nc(C)n32)s1 (stereo unspecified) | 8 | -1 | 0 | 7.7* | 0 | -8
Cc1sc(NC(=O)c2cnccn2)nc1-c1ccc2c(c1)CCN2C(=O)C1CCCCC1 | 7 | 0 | 0 | 1 | . | .
Cc1cc(NC(=O)C2CC(c3ccccc3F)=NO2)n(-c2ccccc2)n1 (stereo unspecified) | -2 | 8 | 1 | -1 | . | .
Cc1ccc(NC(=O)COC(=O)c2nn(-c3ccccc3)cc2O)cc1C | 12 | -5 | 1 | 0 | . | .
O=C(c1ccccc1)c1ccc(C(=O)c2ccccc2)cc1 | 9 | 6 | 0 | 0 | . | .
CCN(C(=O)c1ccc([N+](=O)[O-])cc1Cl)c1ccccc1C | 8 | -2 | 0 | 8.6* | -1 | -9
CC1(C)C(=O)OC(c2ccccc2)C2(CCCC2)C1=O (stereo unspecified) | -3 | -1 | 0 | 6.0* | 1 | 5
CCn1c(SCC(N)=O)nc2ccc(Br)cc2c1=O | 1 | -2 | 0 | 5.4* | 0 | -5
CCCNC(=O)CSc1nccn1Cc1ccc(F)cc1 | -10 | -4 | 0 | 5.7* | 1 | 11
O=C1CCCN1CCn1cnc2c(NCCOc3ccccc3)nc(Nc3ccc(-n4ccnc4)cc3)nc21 | 14 | 3 | 0 | 2 | . | .
CCOC(=O)C1=C(CN2CCCC2)NC(=O)NC1c1cccs1 (stereo unspecified) | 4 | 4 | 1 | -1 | . | .
CCCCC[C@H](O)/C=C/C1=C(C/C=C\CCCC(=O)O)C(=O)CC1 | -5 | . | . | 9.3* | 0 | -9
Cc1ncc(CN2CCC(C(=O)Nc3cccc(-c4ccn[nH]4)c3)CC2)s1 | 10 | 13 | 0 | 1 | . | .
CC(c1ccccc1)C1CC(=O)N(c2ccc(/C=C/C(=O)O)cc2)C1=O (stereo unspecified) | -5 | 9 | 0 | 0 | . | .
COc1ccc(OC)c(-n2c(CNC(=O)c3ccc(S(=O)(=O)N(C)C)cc3)nnc2SCC(=O)N2CCCc3ccccc32)c1 | 9 | -8 | 0 | 0 | . | .
CCCSc1nnc(NC(=O)c2cccc(OC)c2)s1 | 17 | -4 | 0 | -2 | . | .
CCN1CCSc2ccc(C(=O)NCc3ccc(C)cc3)cc21 | -7 | -6 | 0 | 6.4* | -2 | -20
O=C(NCCc1nnc2n1CCN(Cc1ccccc1-c1ccco1)CC2)C1CCCO1 (stereo unspecified) | 13 | 1 | 0 | 7.1* | 2 | 13
COc1ccc(N2CCN(C/C=C/c3ccccc3[N+](=O)[O-])CC2)cc1 | 15 | 3 | 0 | 0 | . | .
CCOC(=O)/C(C#N)=C\c1ccc(OCC)cc1 | -11 | -3 | 0 | 2 | . | .

Screens from PubChem BioAssay.
